SMILES strings stand for the structures. Inconclusive results are not listed. Activity calls are given as the source filed them. How the source made its calls: active means hit-call score of the fitted dose curve at least 0.9, where 1 is the maximum; inconclusive means response in the unintended direction; inactive means score below 0.9.

Read-out in this test: HMG-CoA synthase (HMGCS2), HMGCS2 (gene 3158)
In words: CLD_HMGCS2_6hr: CellzDirect (CLD) Gene Expression Assay for HMG-CoA synthase (HMGCS2) at 6 hours (AID 2283682).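 Further: actives raise HMGCS2 transcript above the 0.2% DMSO vehicle baseline.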 Here is the method: CLD_6hr is a cell-based, multiplexed-readout assay that uses hepatocyte, a human liver primary cell, with measurements taken at 6 hours after chemical dosing in a 96-well plate.CLD_HMGCS2_6hr is one of 16 assay component(s) measured or calculated from the CLD_6hr assay. It is designed to make measurements of mRNA induction, a form of inducible reporter, as detected with chemiluminescence signals by Quantitative Nuclease Protection Assay (qNPA) technology.Data from the assay component CLD_HMGCS2_6hr was analyzed at the endpoint, CLD_HMGCS2_6hr, in the positive analysis fitting direction relative to DMSO as the negative control and baseline of activity. Using a type of inducible reporter, gain-of-signal activity can be used to understand changes in the reporter gene as they relate to the gene HMGCS2. Furthermore, this assay endpoint can be referred to as a primary readout. To generalize the intended target to other relatable targets, this assay endpoint is annotated to the lyase intended target family, where subfamily is HMG-CoA synthase.
Human hepatocyte cultures were treated daily for two consecutive days with fresh dosing solutions containing appropriate concentrations of the 320 ToxCast chemicals (chemical identities were blinded to CellzDirect and other ToxCast collaborators), vehicle control (0.2% DMSO), and positive control inducers as summarized in Table 1. Due to the large number of treatment groups and chemicals examined, the ToxCast chemicals were divided into two groups (spanning two independent cultures of hepatocytes from separate donor preparations (Hu778: ToxCast plates 1 and 2; Hu776: ToxCast plates 3 and 4). Each preparation of human hepatocyte cultures was treated with respective vehicle control, medium only control, set of six positive controls/reference chemicals for the five hepatic receptor pathways, and a subset of eight of the ToxCast chemicals (indoxacarb, pyrithiobac-sodium, norflurazon, cyhalofop-butyl, methomyl, thiram, acetochlor, and propiconazole). These replicate data, coupled with internal replicates designed within the blinded ToxCast chemical library, provided additional data to evaluate interindividual differences between hepatocyte preparations and their potential impact on chemical profiles.Cell morphology and integrity were evaluated using phase-contrast microscopy as an indicator of hepatocyte cell health (Tyson & Green, 1987). Cultures for each treatment group (i.e., media, vehicle [0.2% DMSO], positive control inducers [multiple concentrations], and the ToxCast chemicals [multiple concentrations]) were observed and cell morphology was assessed relative to vehicle control cultures at each harvest time point (0, 6, 24, or 48 h). […] Images were evaluated at the conclusion of the study to assess changes in cell integrity and account for the effects of chemical exposure on uncharacteristic changes in concentration-dependent gene expression profiles. The results from these determinations of apparent cytotoxicity were annotated (yes/no) alongside the corresponding qNPA data for reference.At the conclusion of each treatment period, hepatocyte cultures (96-well) were washed with 1 volume of HBSS, lysed by addition of 25 ul ArrayPlate lysis buffer (HTG, Tucson, AZ), and 70 ul/well of Denaturation Oil, denatured by incubation at 95C for 10 min, and frozen at approximately -70C until analysis by nuclease protection assay (qNPA) (Roberts et al., 2007). For qNPA analysis, cell lysates were thawed at 50C for approximately 30 min, qNPA probes were added, and samples were incubated at 95C for 10 min to begin the detection process by denaturing the target RNA, dissociating the duplexes and secondary structure hybridization. At the conclusion of the hybridization period, S1 nuclease reagent was added to each sample to digest all nonprotected nucleotides at 50C for 60-90 min. […]
For `CS(=O)(=O)c1cc(C(F)(F)F)ccc1C(=O)c1cnoc1C1CC1`, the concentration at half-maximal activity (AC50) (as a rule, the concentration giving half of the maximal activity seen) is 3970 nM (active).
`Cn1c(-c2ccccc2)cc(-c2ccccc2)[n+]1C`: the call was inactive.
As for `O=c1n(Cl)c(=O)n(Cl)c(=O)n1Cl`, the outcome was inactive.
On the same count and under the same terms, the same measure for `CSC(=O)c1c(C(F)F)nc(C(F)(F)F)c(C(=O)SC)c1CC(C)C`: “inactive”; for `Nc1cnn(-c2ccccc2)c(=O)c1Cl`: “inactive”; for `CCC(C)n1c(=O)[nH]c(C)c(Br)c1=O` (stereo unspecified): “inactive”.
Same read-out and setting: the same measure for `COc1cc(OC)nc(NC(=O)NS(=O)(=O)c2ncccc2OCC(F)(F)F)n1`: “inactive”; for `CCSC(=O)N1CCCCCC1`: “inactive”.
Regarding `CC(C)N1C(=O)c2ccccc2NS1(=O)=O`, the half-maximal activity concentration (AC50) was 7.35 nM (active).
For `O=C(Nc1ccccc1-c1ccc(Cl)cc1)c1cccnc1Cl`, the result was inactive.
Same read-out and setting: the same measure for `CCOc1nc(F)cc2nc(S(=O)(=O)Nc3c(Cl)cccc3Cl)nn12`: “inactive”; for `Cc1cnc(C2=NC(C)(C(C)C)C(=O)N2)c(C(=O)O)c1` (stereo unspecified): “inactive”; for `Cc1ccc(N=CN(C)C=Nc2ccc(C)cc2C)c(C)c1`: “inactive”.
Same read-out and setting: the same measure for `Clc1cccc(C(Cl)(Cl)Cl)n1`: “inactive”.
Same read-out and setting: the entry for `N#Cc1c[nH]cc1-c1cccc2c1OC(F)(F)O2` is “inactive”; for `CCNP(=S)(OC)O/C(C)=C/C(=O)OC(C)C` (stereo unspecified) it is “inactive”; for `COC(=O)NS(=O)(=O)c1ccc(N)cc1` it is “inactive”.
With `CC1(C)C(C=C(Cl)Cl)C1C(=O)OC(C#N)c1cccc(Oc2ccccc2)c1` (stereo unspecified), the outcome was inactive.
For the compound `CC1(C)C(C(=O)OC(C#N)c2cccc(Oc3ccccc3)c2)C1(C)C` (stereo unspecified), the outcome was inactive.
Turning to `C=C(C)CN(CC)c1c([N+](=O)[O-])cc(C(F)(F)F)cc1[N+](=O)[O-]`, the result was inactive.
Take `CCCN(CC)CC1COC2(CCC(C(C)(C)C)CC2)O1` (stereo unspecified): the outcome was inactive.
Same read-out and setting: the same measure for `CCNC(=O)NC(=O)C(C#N)=NOC`: “inactive”; for `COCC(=O)N(c1c(C)cccc1C)C(C)C(=O)OC` (stereo unspecified): “inactive”.
`COc1ccc(-c2ccccc2)cc1NNC(=O)OC(C)C`: the result was inactive.
`CCOC(=O)C(C)OC(=O)c1cc(Oc2ccc(C(F)(F)F)cc2Cl)ccc1[N+](=O)[O-]` (stereo unspecified): the AC50 is 24.1 nM (active).
For the compound `C=CCOC(=O)C(C)(C)OC(=O)c1cc(-n2c(=O)cc(C(F)(F)F)n(C)c2=O)ccc1Cl`, the compound was called inactive.
Regarding `COC(=O)NC(=S)Nc1ccccc1NC(=S)NC(=O)OC`, the call was inactive.
With `CC1(C)CON(Cc2ccccc2Cl)C1=O`, the call was inactive.
Still for that read-out and setting: the same measure for `Nc1c(Cl)c(Cl)nc(C(=O)O)c1Cl`: “inactive”; for `CCN(CC)c1nc(C)cc(OP(=S)(OC)OC)n1`: “inactive”.
As to `CCOc1cc(C(C)(C)C)ccc1C1COC(c2c(F)cccc2F)=N1` (stereo unspecified), the result was inactive.

The record behind these values is PubChem BioAssay (EPA / NIEHS).
